Assay results published in the supplement of paper PMC11732987, “Enantioselective OTUD7B fragment discovery through chemoproteomics screening and high-throughput optimisation” (Communications Chemistry, 2025).

Tests used:
Experiment in all cases: log2 ratio of Biotin-Ahx-Ub-VS probe labelling (fragment/DMSO); higher = less target engagement (more negative = stronger competition), active = hit call of the paper (q ≤ 0.05, log2 ratio ≤ -1)
Conditions in all cases: compound concentration: 200 uM; treatment time: 3 h
[1] = target: T1, USP19 (UniProt O94966)
T1 sequence (whole entry): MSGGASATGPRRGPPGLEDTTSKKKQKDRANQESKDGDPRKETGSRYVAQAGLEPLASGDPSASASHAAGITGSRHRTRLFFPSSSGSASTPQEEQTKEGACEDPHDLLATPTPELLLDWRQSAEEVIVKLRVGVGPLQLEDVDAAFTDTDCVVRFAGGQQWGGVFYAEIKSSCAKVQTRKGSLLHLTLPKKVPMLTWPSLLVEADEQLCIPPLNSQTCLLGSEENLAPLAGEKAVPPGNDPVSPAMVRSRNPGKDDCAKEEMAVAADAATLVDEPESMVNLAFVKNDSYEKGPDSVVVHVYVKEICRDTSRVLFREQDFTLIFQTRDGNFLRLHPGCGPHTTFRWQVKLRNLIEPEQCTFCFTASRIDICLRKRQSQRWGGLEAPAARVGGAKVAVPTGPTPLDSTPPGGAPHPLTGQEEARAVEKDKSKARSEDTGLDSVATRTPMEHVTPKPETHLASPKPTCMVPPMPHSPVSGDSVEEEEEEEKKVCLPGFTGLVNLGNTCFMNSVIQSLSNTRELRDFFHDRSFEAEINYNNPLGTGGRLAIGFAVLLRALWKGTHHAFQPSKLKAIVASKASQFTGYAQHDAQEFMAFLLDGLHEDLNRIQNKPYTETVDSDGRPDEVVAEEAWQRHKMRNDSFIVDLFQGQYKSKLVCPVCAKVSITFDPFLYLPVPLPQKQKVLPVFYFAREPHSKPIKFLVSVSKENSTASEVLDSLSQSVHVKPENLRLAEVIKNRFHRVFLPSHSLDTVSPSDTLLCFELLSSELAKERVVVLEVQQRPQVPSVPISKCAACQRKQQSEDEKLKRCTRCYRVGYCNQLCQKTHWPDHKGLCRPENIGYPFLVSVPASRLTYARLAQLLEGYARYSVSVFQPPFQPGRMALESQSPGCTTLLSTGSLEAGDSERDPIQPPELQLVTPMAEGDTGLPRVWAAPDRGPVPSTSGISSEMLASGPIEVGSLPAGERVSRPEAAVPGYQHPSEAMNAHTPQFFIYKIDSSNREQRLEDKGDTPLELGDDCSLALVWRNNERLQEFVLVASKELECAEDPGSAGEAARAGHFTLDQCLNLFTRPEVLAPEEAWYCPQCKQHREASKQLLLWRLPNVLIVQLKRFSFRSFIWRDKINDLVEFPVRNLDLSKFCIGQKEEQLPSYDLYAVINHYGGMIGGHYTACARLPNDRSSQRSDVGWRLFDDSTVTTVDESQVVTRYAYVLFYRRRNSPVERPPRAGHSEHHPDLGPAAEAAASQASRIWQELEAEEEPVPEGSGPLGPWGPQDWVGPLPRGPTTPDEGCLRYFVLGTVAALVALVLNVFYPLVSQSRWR
Summary of the method: (§1)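 Labelled DUBs from HEK293T lysate were NeutrAvidin-enriched, digested with LysC and trypsin, and run by diaPASEF LC-MS/MS. Before that, each 495 µg sample in Tris/CHAPS/IGEPAL buffer with protease inhibitors was treated in triplicate with fragment at 200 µM or vehicle for 3 h, then with Biotin-Ahx-Ub-VS at 0.5 µM final for 1 h. Values are average log2 ratios of fragment over vehicle by unpaired t-test, based on global-median-normalised Spectronaut label-free quantities from proteins with ≥2 unique peptides.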

[2] = target: T2, USP22 (UniProt Q9UPT9)
T2 sequence (whole entry): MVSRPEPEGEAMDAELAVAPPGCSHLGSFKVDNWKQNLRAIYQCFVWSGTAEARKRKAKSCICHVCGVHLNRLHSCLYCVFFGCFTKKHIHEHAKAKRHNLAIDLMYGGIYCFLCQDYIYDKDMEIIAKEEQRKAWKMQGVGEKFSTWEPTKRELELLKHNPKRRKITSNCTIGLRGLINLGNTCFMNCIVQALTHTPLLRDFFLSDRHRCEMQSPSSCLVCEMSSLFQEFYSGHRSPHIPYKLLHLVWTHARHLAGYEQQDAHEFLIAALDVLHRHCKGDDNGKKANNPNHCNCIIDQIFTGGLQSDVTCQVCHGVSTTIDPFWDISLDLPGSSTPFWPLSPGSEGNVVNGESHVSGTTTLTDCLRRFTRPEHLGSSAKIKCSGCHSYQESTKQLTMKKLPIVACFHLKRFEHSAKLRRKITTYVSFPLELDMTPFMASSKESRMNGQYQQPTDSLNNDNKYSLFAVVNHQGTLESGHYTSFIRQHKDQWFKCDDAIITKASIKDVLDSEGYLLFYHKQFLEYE
Summary of the method: as §1

[3] = target: USP24 (UniProt Q9UPU5)
Summary of the method: as §1

[4] = target: T3, USP25 (UniProt Q9UHP3)
T3 sequence (whole entry): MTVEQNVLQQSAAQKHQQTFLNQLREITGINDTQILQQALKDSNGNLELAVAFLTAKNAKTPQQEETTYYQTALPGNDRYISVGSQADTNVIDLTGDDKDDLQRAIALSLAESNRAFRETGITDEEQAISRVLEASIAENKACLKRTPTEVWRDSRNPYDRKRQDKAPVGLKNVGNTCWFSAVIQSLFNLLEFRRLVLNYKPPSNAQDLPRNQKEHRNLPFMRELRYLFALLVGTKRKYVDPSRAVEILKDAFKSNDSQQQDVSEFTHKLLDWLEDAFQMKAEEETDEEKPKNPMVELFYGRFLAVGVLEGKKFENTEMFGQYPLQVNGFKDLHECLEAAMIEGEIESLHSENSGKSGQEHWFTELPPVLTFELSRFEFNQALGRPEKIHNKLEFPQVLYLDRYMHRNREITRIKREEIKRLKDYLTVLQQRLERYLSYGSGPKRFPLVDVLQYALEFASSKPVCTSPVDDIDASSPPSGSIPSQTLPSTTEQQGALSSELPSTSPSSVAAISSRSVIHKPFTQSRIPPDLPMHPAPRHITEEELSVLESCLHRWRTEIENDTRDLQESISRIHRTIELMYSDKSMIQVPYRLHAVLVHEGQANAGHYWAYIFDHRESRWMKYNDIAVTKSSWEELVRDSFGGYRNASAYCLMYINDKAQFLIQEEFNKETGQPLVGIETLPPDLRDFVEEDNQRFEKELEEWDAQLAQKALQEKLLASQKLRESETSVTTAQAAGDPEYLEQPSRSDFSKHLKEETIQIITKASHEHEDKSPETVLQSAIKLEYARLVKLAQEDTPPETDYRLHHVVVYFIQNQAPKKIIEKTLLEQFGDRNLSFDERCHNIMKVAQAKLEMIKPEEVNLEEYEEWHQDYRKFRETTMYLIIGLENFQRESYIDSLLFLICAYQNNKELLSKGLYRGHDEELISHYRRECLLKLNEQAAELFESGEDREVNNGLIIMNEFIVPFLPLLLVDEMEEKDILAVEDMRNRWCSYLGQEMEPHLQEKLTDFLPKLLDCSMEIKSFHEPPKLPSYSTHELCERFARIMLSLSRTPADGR
Summary of the method: as §1

[5] = target: T4, USP28 (UniProt Q96RU2)
T4 sequence (whole entry): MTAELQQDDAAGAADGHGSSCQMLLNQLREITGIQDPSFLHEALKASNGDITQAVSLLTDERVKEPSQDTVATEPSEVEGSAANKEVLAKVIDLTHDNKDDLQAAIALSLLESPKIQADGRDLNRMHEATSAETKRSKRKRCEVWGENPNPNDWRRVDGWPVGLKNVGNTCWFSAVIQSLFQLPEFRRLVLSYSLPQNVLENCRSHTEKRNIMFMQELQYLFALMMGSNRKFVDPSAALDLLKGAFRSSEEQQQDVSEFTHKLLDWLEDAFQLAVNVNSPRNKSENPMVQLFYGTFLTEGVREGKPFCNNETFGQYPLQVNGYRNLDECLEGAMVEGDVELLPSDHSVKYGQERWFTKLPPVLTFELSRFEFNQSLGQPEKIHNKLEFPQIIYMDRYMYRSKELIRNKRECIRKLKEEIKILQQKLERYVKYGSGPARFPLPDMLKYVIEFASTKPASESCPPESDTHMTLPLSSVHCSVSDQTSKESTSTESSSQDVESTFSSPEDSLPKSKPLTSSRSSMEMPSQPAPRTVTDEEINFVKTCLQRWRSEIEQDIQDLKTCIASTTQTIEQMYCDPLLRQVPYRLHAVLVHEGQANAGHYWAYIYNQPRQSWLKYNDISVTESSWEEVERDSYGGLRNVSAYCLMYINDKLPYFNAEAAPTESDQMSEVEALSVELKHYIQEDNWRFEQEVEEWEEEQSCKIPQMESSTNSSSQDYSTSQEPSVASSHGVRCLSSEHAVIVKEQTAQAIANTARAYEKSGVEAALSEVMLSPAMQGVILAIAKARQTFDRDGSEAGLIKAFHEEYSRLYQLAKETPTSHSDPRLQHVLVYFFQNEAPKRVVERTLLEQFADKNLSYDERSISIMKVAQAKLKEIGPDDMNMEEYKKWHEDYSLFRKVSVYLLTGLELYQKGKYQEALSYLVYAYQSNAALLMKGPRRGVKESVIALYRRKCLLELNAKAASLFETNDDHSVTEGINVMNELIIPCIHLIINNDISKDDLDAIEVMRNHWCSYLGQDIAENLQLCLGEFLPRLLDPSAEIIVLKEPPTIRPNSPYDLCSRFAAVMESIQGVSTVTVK
Summary of the method: as §1

Measured: log2 ratio of Biotin-Ahx-Ub-VS probe labelling

Sequence of USP24 (Q9UPU5 whole entry): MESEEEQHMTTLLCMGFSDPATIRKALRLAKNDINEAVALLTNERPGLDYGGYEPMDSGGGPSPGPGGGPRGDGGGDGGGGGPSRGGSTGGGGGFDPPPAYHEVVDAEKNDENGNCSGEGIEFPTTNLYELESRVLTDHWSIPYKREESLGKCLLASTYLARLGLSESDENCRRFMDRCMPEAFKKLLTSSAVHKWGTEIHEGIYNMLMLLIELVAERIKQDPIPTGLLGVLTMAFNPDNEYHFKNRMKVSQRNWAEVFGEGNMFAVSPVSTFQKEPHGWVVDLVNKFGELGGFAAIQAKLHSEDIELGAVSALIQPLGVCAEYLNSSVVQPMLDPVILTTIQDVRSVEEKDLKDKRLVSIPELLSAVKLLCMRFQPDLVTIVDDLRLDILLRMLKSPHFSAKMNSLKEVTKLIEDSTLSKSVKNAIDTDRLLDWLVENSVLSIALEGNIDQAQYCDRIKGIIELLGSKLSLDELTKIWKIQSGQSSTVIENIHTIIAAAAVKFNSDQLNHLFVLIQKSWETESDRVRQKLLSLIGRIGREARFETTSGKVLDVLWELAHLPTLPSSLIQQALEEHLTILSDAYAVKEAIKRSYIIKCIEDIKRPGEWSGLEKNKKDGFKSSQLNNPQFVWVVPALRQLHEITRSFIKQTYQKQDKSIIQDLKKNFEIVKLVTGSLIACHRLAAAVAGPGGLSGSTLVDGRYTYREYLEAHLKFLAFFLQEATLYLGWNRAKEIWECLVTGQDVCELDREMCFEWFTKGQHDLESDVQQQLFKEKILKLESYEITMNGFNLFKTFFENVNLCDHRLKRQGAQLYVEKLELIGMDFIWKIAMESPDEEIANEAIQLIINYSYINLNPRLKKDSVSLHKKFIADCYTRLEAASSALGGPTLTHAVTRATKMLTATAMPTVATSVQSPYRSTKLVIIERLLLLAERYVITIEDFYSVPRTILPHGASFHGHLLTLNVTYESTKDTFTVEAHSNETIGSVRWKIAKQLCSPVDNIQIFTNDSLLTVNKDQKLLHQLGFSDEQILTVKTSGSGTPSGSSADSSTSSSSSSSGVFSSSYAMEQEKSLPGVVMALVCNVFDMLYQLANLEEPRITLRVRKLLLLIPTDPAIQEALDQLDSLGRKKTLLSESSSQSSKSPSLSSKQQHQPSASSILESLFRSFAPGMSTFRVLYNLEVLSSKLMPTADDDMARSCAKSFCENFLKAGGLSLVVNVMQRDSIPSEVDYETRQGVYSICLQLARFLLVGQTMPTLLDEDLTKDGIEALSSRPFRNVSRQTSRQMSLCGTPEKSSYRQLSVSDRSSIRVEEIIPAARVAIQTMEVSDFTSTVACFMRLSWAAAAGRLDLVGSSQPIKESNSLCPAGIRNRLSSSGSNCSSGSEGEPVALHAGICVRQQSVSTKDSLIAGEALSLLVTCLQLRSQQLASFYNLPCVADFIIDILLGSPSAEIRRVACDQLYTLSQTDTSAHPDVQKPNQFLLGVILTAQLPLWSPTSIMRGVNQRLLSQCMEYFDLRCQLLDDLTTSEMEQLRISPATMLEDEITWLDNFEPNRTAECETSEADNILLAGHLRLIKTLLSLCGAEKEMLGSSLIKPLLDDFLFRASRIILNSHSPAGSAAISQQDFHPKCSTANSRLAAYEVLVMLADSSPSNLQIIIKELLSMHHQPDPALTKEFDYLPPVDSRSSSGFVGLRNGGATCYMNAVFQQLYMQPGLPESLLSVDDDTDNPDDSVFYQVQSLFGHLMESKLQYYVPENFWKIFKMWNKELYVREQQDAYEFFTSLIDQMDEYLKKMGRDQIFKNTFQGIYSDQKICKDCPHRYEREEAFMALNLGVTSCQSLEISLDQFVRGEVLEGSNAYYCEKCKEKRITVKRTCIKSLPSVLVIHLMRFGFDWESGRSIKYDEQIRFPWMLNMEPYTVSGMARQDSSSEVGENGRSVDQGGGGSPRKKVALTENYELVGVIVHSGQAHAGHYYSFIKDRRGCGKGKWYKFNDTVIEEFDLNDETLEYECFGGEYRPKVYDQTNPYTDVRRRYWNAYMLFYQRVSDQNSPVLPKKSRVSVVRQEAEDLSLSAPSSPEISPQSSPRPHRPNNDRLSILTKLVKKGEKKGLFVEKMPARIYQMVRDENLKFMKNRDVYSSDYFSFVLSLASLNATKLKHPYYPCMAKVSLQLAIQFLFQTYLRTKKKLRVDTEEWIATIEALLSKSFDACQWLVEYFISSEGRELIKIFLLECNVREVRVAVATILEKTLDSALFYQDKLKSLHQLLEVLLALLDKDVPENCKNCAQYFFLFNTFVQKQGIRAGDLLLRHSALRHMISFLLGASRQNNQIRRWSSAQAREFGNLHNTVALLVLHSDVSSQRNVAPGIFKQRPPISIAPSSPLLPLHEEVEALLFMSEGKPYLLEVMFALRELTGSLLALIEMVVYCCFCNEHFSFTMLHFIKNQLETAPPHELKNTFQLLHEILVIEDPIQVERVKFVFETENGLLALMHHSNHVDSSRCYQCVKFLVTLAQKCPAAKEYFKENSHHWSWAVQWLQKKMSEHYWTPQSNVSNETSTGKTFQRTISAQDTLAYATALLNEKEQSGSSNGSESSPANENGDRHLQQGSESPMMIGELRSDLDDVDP

CS(=O)(=O)N1CCCN(C(=O)CCl)CC1
inactive: [1] -0.0881 | [2] 0.0754 | [3] -0.0413 | [4] -0.243 | [5] -0.549
